Measurements published in ChEMBL document CHEMBL1961873, “Compounds: GSK PKIS; Assays: Nanosyn kinase panel” (2012).

Experiments:
[1] = target: Casein kinase I isoform gamma-2 (Homo sapiens) (UniProt P78368); conditions: at 1 µM
[2] = target: Casein kinase I isoform gamma-3 (Homo sapiens) (UniProt Q9Y6M4); conditions: at 0.1 µM
[3] = target: Casein kinase I isoform gamma-3 (Homo sapiens) (UniProt Q9Y6M4); conditions: at 1 µM
[4] = target: Cyclin-dependent kinase 1 (Homo sapiens) (UniProt P06493); conditions: at 0.1 µM
Cyclin-dependent kinase 1 (Homo sapiens), sequence (P06493 whole entry, looked up): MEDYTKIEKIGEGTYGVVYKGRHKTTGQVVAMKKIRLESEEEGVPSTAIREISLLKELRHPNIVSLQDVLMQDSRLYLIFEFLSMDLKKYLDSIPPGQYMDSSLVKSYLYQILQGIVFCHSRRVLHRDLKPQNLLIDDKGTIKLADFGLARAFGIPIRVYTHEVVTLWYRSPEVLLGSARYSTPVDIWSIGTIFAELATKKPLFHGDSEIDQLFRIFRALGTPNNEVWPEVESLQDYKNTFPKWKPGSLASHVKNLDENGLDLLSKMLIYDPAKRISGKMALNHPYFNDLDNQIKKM

[5] = target: Cyclin-dependent kinase 1 (Homo sapiens) (UniProt P06493); conditions: at 1 µM
[6] = target: Cyclin-dependent kinase 2 (Homo sapiens) (UniProt P24941); conditions: at 0.1 µM
[7] = target: Cyclin-dependent kinase 2 (Homo sapiens) (UniProt P24941); conditions: at 1 µM
[8] = target: Cyclin-dependent kinase 2 (Homo sapiens) (UniProt P24941); conditions: at 0.1 µM; remark: listed apart in the source
[9] = target: Cyclin-dependent kinase 2 (Homo sapiens) (UniProt P24941); conditions: at 1 µM; remark: listed apart in the source
[10] = target: T1, CDK3/Cyclin E (Homo sapiens) (UniProt P24864+Q00526); conditions: at 0.1 µM
T1 sequence (P24864 whole entry, looked up): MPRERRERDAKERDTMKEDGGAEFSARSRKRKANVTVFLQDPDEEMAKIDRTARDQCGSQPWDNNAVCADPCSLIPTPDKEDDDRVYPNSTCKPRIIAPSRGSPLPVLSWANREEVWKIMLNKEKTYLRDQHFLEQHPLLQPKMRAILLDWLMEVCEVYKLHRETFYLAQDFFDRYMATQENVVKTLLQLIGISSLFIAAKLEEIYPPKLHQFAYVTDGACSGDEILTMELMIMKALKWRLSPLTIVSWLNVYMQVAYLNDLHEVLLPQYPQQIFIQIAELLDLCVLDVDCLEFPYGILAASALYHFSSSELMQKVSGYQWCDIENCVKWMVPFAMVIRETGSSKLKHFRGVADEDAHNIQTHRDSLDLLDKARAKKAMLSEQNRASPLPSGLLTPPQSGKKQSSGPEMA
T1 sequence (Q00526 whole entry, looked up): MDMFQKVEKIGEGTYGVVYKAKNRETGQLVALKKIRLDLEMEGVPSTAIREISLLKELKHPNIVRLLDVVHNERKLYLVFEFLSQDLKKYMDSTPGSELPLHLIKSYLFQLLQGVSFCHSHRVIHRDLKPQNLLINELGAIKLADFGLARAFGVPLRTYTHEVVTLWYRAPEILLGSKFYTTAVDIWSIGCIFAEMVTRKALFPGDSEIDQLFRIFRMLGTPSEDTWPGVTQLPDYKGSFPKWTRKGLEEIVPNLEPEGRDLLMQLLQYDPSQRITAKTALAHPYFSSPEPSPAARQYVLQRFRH

[11] = target: T1, CDK3/Cyclin E (Homo sapiens); conditions: at 1 µM
[12] = target: Cyclin-dependent kinase 4 (Homo sapiens) (UniProt P11802); conditions: at 0.1 µM
Cyclin-dependent kinase 4 (Homo sapiens), sequence (P11802 whole entry): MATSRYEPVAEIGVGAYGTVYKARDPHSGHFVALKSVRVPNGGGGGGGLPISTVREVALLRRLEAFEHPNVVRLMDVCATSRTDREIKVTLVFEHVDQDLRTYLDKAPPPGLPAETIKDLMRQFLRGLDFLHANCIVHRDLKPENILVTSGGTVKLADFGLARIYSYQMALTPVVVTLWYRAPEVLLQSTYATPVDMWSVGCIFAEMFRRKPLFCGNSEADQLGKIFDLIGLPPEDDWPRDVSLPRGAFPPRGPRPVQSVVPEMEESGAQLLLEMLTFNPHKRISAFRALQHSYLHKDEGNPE

[13] = target: Cyclin-dependent kinase 4 (Homo sapiens) (UniProt P11802); conditions: at 1 µM
[14] = target: Cyclin-dependent kinase 5 (Homo sapiens) (UniProt Q00535); conditions: at 0.1 µM
Cyclin-dependent kinase 5 (Homo sapiens), sequence (Q00535 whole entry, looked up): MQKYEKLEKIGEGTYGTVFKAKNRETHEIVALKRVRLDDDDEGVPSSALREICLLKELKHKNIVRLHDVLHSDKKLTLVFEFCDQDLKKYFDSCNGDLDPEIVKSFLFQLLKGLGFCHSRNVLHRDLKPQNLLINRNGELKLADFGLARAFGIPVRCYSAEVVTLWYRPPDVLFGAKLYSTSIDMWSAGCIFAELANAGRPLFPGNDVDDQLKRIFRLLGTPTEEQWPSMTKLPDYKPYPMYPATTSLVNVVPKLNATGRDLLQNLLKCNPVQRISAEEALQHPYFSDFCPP

[15] = target: Cyclin-dependent kinase 5 (Homo sapiens) (UniProt Q00535); conditions: at 1 µM
[16] = target: Cyclin-dependent kinase 6 (Homo sapiens) (UniProt Q00534); conditions: at 0.1 µM
Cyclin-dependent kinase 6 (Homo sapiens), sequence (Q00534 whole entry): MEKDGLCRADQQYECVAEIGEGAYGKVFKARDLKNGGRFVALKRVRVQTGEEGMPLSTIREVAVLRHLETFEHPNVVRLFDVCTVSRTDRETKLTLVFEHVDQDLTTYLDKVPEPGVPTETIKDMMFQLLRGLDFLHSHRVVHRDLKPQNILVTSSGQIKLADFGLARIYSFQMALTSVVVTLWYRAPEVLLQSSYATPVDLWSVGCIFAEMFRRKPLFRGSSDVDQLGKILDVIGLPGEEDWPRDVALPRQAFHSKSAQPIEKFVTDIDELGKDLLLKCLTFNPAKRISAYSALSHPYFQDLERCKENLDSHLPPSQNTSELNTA

[17] = target: Cyclin-dependent kinase 6 (Homo sapiens) (UniProt Q00534); conditions: at 1 µM
[18] = target: Dual specificity protein kinase CLK2 (Homo sapiens) (UniProt P49760); conditions: at 0.1 µM
Dual specificity protein kinase CLK2 (Homo sapiens), sequence (P49760 whole entry, looked up): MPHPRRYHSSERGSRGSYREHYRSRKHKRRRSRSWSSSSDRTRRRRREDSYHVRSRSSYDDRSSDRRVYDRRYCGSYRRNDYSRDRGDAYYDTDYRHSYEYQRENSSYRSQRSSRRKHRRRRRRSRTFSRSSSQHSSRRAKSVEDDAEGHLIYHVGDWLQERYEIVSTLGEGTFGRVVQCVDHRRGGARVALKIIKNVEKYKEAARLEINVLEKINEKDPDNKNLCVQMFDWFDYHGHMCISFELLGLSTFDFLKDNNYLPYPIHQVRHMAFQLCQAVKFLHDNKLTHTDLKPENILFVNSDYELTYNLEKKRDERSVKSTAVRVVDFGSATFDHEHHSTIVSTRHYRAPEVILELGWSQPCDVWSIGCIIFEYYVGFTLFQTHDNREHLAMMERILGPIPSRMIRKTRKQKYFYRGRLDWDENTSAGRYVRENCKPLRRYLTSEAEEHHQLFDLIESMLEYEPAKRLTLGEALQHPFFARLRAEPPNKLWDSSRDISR

[19] = target: Dual specificity protein kinase CLK2 (Homo sapiens) (UniProt P49760); conditions: at 1 µM
[20] = target: Dual specificity protein kinase CLK3 (Homo sapiens) (UniProt P49761); conditions: at 0.1 µM
Dual specificity protein kinase CLK3 (Homo sapiens), sequence (P49761 whole entry, looked up): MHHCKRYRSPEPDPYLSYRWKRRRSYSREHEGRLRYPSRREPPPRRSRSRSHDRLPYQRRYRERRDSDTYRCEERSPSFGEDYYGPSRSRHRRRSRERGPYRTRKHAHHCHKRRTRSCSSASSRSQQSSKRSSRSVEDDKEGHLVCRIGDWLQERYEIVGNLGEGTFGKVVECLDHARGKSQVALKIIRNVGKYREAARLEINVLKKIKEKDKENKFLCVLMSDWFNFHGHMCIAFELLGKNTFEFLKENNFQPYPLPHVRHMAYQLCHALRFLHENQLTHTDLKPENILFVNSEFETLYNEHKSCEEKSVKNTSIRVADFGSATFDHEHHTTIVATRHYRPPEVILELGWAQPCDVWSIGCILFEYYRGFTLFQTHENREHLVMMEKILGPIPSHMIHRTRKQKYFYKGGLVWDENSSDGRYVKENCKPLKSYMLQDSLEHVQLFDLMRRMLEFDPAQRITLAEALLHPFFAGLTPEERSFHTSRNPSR

Casein kinase I isoform gamma-2 (Homo sapiens), sequence (P78368 whole entry, looked up, canonical isoform): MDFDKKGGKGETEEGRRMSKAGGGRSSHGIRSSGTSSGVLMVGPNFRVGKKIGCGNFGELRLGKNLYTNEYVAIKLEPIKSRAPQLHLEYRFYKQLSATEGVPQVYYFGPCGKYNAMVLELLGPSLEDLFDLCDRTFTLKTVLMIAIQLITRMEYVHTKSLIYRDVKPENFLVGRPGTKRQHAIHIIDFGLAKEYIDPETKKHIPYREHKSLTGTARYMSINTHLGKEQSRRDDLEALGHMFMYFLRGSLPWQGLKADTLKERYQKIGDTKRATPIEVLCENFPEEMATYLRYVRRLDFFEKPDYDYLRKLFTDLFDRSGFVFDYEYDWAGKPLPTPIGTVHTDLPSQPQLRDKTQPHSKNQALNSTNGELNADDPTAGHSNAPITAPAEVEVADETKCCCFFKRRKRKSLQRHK
Casein kinase I isoform gamma-3 (Homo sapiens), sequence (Q9Y6M4 whole entry, looked up, canonical isoform): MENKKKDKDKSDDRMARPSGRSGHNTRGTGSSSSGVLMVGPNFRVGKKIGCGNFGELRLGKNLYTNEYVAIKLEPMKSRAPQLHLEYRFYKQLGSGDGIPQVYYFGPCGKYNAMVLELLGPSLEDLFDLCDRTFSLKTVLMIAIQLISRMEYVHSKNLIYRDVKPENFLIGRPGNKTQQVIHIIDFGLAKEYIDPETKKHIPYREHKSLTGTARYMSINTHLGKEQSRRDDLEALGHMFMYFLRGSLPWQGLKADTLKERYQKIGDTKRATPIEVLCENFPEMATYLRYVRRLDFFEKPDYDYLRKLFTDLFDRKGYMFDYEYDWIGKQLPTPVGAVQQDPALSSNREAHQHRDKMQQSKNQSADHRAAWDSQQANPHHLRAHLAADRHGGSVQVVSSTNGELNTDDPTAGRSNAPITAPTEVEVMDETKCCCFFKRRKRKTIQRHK

SMILES	inhibition [1] [%]	inhibition [2] [%]	inhibition [3] [%]	inhibition [4] [%]	inhibition [5] [%]	inhibition [6] [%]	inhibition [7] [%]	inhibition [8] [%]	inhibition [9] [%]	inhibition [10] [%]	inhibition [11] [%]	inhibition [12] [%]	inhibition [13] [%]	inhibition [14] [%]	inhibition [15] [%]	inhibition [16] [%]	inhibition [17] [%]	inhibition [18] [%]	inhibition [19] [%]	inhibition [20] [%]
c1ccc(COc2ccc(Nc3ncnc4ccc(-c5ccco5)cc34)cc2)cc1	0.91	0.33	1.68	0.19	2.26	1.69	1.48	0.66	2.25	0.53	-1.75	-0.08	2.95	0.18	1.53	-2.29	-1.6	0.31	-0.79	-0.79
CCNC(=O)O[C@H]1CN[C@H](C#Cc2cc3ncnc(Nc4ccc(OCc5cccc(F)c5)c(Cl)c4)c3s2)C1	2.86	3.84	0.57	0.57	2.13	2.63	-0.72	2.61	3.62	1.08	0.27	2.39	3.42	0.38	1.78	9.65	9.16	1.63	2.34	0.76
COc1ccc(-c2nn3ncccc3c2-c2ccnc(Nc3ccc4c(c3)OCCO4)n2)cc1	3.08	0.17	1.38	0.5	1.38	0.22	0.43	-0.84	-0.22	-2.12	-2.16	-0.27	2.65	-0.08	2.41	-4.12	-0.81	0.37	0.98	-0.22
Clc1ccc(-c2nn3ncccc3c2-c2ccnc(Nc3ccccc3)n2)cc1	1.83	1.6	4.02	0.56	1.32	1.43	3.91	1.3	2.48	1.03	-0.36	1.45	2.58	0.66	1.41	1.16	4.53	-0.96	1.58	1.63
Cc1ccc(O)cc1Nc1ccnc2cc(-c3ccccn3)ccc12	6.53	4.03	6.72	0.02	1.83	0.84	6.62	3.98	4.84	1.95	-0.7	3.48	4.45	0.73	1.9	1.92	4.31	1.89	3.5	2.09
Cc1ccc2c(-c3ccnc(Nc4ccccc4)n3)c(-c3ccc(F)cc3)nn2n1	36.6	7.8	51.5	-0.23	1.56	2.27	0.79	2.35	5.57	2.45	2.55	6.51	6.75	0.32	2.21	3.66	5.2	2.31	2.23	1.04
COc1cccc(-c2c[nH]c3c(N/N=C/c4ccncc4)ncnc23)c1	4.26	1.09	4.42	42	74.2	30.4	73.7	9.46	45.5	6.61	51.3	10.5	45.7	38.8	73.1	12.2	51.4	2.83	20.4	2.11
Nc1ncc(-c2cccc(S(N)(=O)=O)c2)c2scc(-c3ccc(F)c(Cl)c3)c12	3.79	2.58	4.97	1.33	2.57	1.79	2.91	2.68	5.08	-2.34	-4.84	1.97	3.55	1.01	2.29	-0.13	1.9	2.7	-0.72	1.16
COC(=O)c1sc(-n2cnc3cc(OC)c(OC)cc32)cc1OCc1ccccc1C(F)(F)F	4.73	3.9	2.94	-0.15	1.15	1.51	3.81	4.73	8.33	3.47	-1.85	2.28	3.18	1.35	2.46	-2.2	5.15	1.6	2.65	0.11
Fc1ccc(-c2cc(-c3c[nH]nc3-c3ccccn3)ccn2)cc1	6.19	4.09	6.73	0.86	-0.63	2.51	5.92	2.72	3.29	2.03	-1.83	1.98	1.18	-0.24	-1.54	-0.57	2.29	2.53	2.71	1.32
NS(=O)(=O)c1ccc(Nc2ncc(-c3ccccc3)o2)cc1	4.34	3.53	3.96	19.7	66.2	48.2	109	56.2	86.8	44.6	77.2	9.25	26.5	23.8	70.3	13.1	48.6	1.81	1.67	2.28
N#Cc1c(NC(=O)CN2CCOCC2)sc2c1CCCC2	6.04	4.84	6.07	4.8	4.23	3.4	4.28	6.96	8.06	5.84	0.79	6.39	5.4	4.75	5.34	5.33	7.63	1.09	2.7	4.98
c1cc(-c2cnn3nc(N4CCOCC4)ccc23)nc(NC2CC2)n1	10.4	2.89	8.91	2.3	21.7	6.45	50.7	9.31	43.2	2.41	17.4	15	57.8	2.71	23.3	11.8	30.7	9.32	52	1.88
